Sm TGR inh – qHTS Assay for the Inhibitors of Schistosoma Mansoni Peroxiredoxins; Schistosoma mansoni thioredoxin glutathione reductase (TGR), Q962Y6; purified TGR, DTNB reduction, TNB absorbance 405 nm; Potency, µM (doses to about 114 µM), inactives show at the top dose activity change, negative = inhibition, usual class: inhibitors; actives 3% (n = 360,000); note: potency is the fitted concentration of half-maximal effect; % is set by controls: 0 for no effect and ±100 for the full control effect; nearly all actives have a fitted effect of over 60% in size
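Kinetic colorimetric format: TGR-catalysed, NADPH-driven DTNB reduction monitored via TNB absorbance. Enzyme dispensed at 20 nM; compound exposure 15 min at room temperature before reaction start.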
Giardia FBPA inh-1 – qHTS Assay for Inhibitors of Fructose-1,6-bisphosphate Aldolase from Giardia Lamblia. Potency, µM (highest dose often 59.6 µM), for the others: at the highest dose activity, negative = inhibition, hits mostly inhibitors. purified Giardia FBPA. actives 0.71% (n = 290,000). A8B2U2; note: potency is the fitted concentration of half-maximal effect; % is set by controls: 0 for no effect and ±100 for the full control effect; nearly all actives have a fitted effect of over 55% in size
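40 nM FBPA preincubated 10 min at RT with compound (up to 57.5 uM final), then substrate plus GAPDH/TPI/NAD/arsenate coupling and diaphorase/resazurin added. Fluorescence read after 20 min at RT, 525/598 nm.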
Tb PYK inh – qHTS of Trypanosoma Brucei Inhibitors; pyruvate kinase (Trypanosoma brucei), Q57TT1; TbPYK enzyme, Kinase-Glo Plus ATP luminescence, 45 min; Potency, µM (titrated, usually from 76.8 µM), inactives show at the highest dose activity, negative = inhibition, hits mostly inhibitors; actives 0.12% (n = 410,000); AID 624173, 2012; note: potency is the fitted concentration of half-maximal effect; % is set by controls: 0 for no effect and ±100 for the full control effect; nearly all actives have a fitted effect of over 50% in size
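Quantitative HTS: titrated library compounds versus trypanosomal pyruvate kinase in TEA buffer (pH 7.2) containing KCl, MgCl2, BSA and Tween-20. Reactions were initiated with ADP, 130 uM final. Kinase-Glo Plus luminescence was read after 45 min at RT.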
Shiga inhibitor – A qHTS for Small Molecule Inhibitors of Shiga Toxin; actives 9.2% (n = 290,000); inhibition, % at 38.7 µM; Vero cells, Shiga toxin protein synthesis inhibition reporter; AID 2315, 2010; in the data active = inhibition mostly above about 28%, no sharp cut-off; inactive = mostly below about 43%; note: 0% is about no effect
LmPK inh – qHTS Assay for Inhibitors of Leishmania Mexicana Pyruvate Kinase (LmPK); Q27686; purified LmPK, Kinase-Glo ATP luminescence, 1 h; Potency, µM (series often up to 57.5 µM), for inactives: at the top dose activity change, negative = inhibition, most hits filed as inhibitors; actives 0.37% (n = 290,000); AID 1721, 2009; note: potency is the fitted concentration of half-maximal effect; % is set by controls: 0 for no effect and ±100 for the full control effect
Target sequence (Q27686 whole entry, looked up): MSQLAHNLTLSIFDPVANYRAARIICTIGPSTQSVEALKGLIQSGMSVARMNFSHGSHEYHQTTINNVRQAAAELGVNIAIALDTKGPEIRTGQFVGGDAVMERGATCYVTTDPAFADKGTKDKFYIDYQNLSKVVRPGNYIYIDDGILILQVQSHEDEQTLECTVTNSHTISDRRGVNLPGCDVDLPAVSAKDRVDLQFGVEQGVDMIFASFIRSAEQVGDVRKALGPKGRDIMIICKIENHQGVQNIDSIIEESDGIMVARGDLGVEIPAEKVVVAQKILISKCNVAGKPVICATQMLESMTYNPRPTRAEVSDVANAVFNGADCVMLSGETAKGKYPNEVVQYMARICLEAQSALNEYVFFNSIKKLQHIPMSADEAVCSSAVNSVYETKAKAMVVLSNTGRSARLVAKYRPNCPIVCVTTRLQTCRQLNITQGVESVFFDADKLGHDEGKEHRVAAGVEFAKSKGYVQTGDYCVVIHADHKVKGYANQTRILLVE
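0.1 nM LmPK, 0.5 mM PEP, 0.1 mM ADP; 50 mM imidazole pH 7.2, 7 mM MgCl2, 50 mM KCl; 1 h RT. Kinase-Glo luminescence readout, normalized to no-enzyme (full inhibition) and uninhibited wells.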
Cycloheximide cs – Cycloheximide Counterscreen for Small Molecule Inhibitors of Shiga Toxin; cell reporter, cycloheximide protein synthesis inhibition counterscreen; max response, %; actives 12% (n = 300,000); AID 2314, 2010; in the data active = max response mostly above about 13%, no sharp cut-off; inactive = mostly below about 14%; note: read at 38.3 µM for the half of the compounds with a filed dose; 0% is about no effect
Giardia growth – qHTS Assay for Inhibitors of Fructose-1,6-bisphosphate Aldolase from Giardia Lamblia: Giardia lamblia growth inhibition | shares compounds with Giardia FBPA inh-1 | Giardia lamblia trophozoite growth inhibition | Potency, µM (titrated, usually from 57.5 µM), without a hit: at the top dose activity change, negative = inhibition, hits mostly inhibitors | actives 5% (n = 1,500) | AID 2785, 2010;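 note: potency is the fitted concentration of half-maximal effect; trophozoites exposed to compound for 48 h at 37 °C; % is set by controls: 0 for no effect and ±100 for the full control effect; nearly all actives have a fitted effect of over 70% in size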
Mammalian tox – qHTS Assay for Inhibitors of Fructose-1,6-bisphosphate Aldolase from Giardia Lamblia: Mammalian cellular toxicity. shares compounds with Giardia FBPA inh-1. mammalian cell viability counter-screen, qHTS. Potency, µM (highest dose often 57.5 µM), inactives show at the top dose viability change, negative = toxicity, most hits filed as inhibitors. actives 4% (n = 1,500);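 note: Chinese hamster ovary cells used as mammalian cytotoxicity surrogate; viability measured as cellular ATP by luminescence; potency is the fitted concentration of half-maximal effect; compound exposure lasted 48 h before reading; % is set by controls: 0 for no effect and ±100 for the full control effect; nearly all actives have a fitted effect of over 60% in size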
Giardia FBPA inh-2 – qHTS Assay for Inhibitors of Fructose-1,6-bisphosphate Aldolase from Giardia Lamblia: Primary screen confirmation. Potency, µM (titrated, usually from 57.5 µM), inactives show at the highest dose activity change, negative = inhibition, hits mostly inhibitors. purified Giardia aldolase enzyme activity, qHTS. shares compounds with Giardia FBPA inh-1. actives 5% (n = 1,500); note: potency is the fitted concentration of half-maximal effect; % is set by controls: 0 for no effect and ±100 for the full control effect; nearly all actives have a fitted effect of over 45% in size
Rabbit FBPA inh – qHTS Assay for Inhibitors of Fructose-1,6-bisphosphate Aldolase from Giardia Lamblia: Rabbit FBPA Selectivity | shares compounds with Giardia FBPA inh-1 | Rabbit muscle FBPA enzyme inhibition, selectivity counter-screen | AID 2794, 2010 | Potency, µM (series often up to 57.5 µM), for inactives: at the highest dose activity, negative = inhibition, actives largely listed as inhibitors | actives 4% (n = 1,500); note: potency is the fitted concentration of half-maximal effect; % is set by controls: 0 for no effect and ±100 for the full control effect; nearly all actives have a fitted effect of over 60% in size
GAPDH coupling – qHTS Assay for Inhibitors of Fructose-1,6-bisphosphate Aldolase from Giardia Lamblia: Coupling assay counterscreen confirmation; shares compounds with Giardia FBPA inh-1; GAPDH coupling enzyme counterscreen, biochemical, qHTS; Potency, µM (highest dose often 57.5 µM), inactives show at the top dose activity change, negative = inhibition, actives largely listed as inhibitors; actives 6% (n = 1,500); note: potency is the fitted concentration of half-maximal effect; % is set by controls: 0 for no effect and ±100 for the full control effect; nearly all actives have a fitted effect of over 55% in size
Starred values were filed as active, the others as inactive; ? = inconclusive; nt = no result given; [ ] = dose if it differs, or a comment. Many of the other results were omitted from the sample, so hits are more common in it than they were. Unless noted, calls come from the whole dose curve; as a rule, active = well fitted curve in the direction sought with a large enough effect; inconclusive = small, poorly fitted or top-dose-only effect, or another doubt; inactive = no such curve, though single readings can be large; an effect the other way counts as inactive or inconclusive.

SMILES	Sm TGR inh	Giardia FBPA inh-1	Tb PYK inh	Shiga inhibitor	LmPK inh	Cycloheximide cs	Giardia growth	Mammalian tox	Giardia FBPA inh-2	Rabbit FBPA inh	GAPDH coupling
CC(C)(O)c1[nH]c2cc(F)ccc2c1C(C)(C)O	-12%	-1%	5%	-6	-11%	1	nt	nt	nt	nt	nt
Cc1cc(C)c(NC(=O)CCN2C(=O)c3ccccc3S2(=O)=O)c(C)c1	5%	nt	3%	nt	nt	nt	nt	nt	nt	nt	nt
CCn1c(=O)c(C(=O)CN(C)Cc2cccc(OC)c2OC)c(N)n(Cc2ccccc2)c1=O	-1%	16µM*	17%	27	-1%	-1	34%	-7%	2%	4%	-9%
Cc1cccc(OCCn2c(S(=O)(=O)O)nc3ccccc32)c1	4%	12%	0%	1	2%	0	nt	nt	nt	nt	nt
COc1cc(N=c2ssnc2Cl)cc(OC)c1OC	?	20µM*	?	-8	-1%	-2	-4%[10.4 µM]	5%	-28%	32µM*	-6%
CN1CCN(C(=O)CCN2C(=O)c3ccccc3C2=O)CC1	9%	5%	1%	1	2%	1	nt	nt	nt	nt	nt
Cc1ccc(S(=O)(=O)N2CCSC2C(=O)O)cc1 (stereo not drawn)	1%	5%	-20%	2	3%	-4	nt	nt	nt	nt	nt
CN1CCc2c(sc(NC(=O)c3cc(Cl)sc3Cl)c2C(N)=O)C1	-21%	32µM*	1%	30*	-2%	25*	-65%	?	4%	2%	0%
COCCCNCCOc1ccc(C(C)(C)c2ccccc2)cc1	-17%	-14%	26%	-11	-1%	-8	nt	nt	nt	nt	nt
Cc1nc(CC(=O)Nc2ccc(C(N)=O)cc2)cs1	0%	nt	-1%	nt	nt	nt	nt	nt	nt	nt	nt
Cc1ccc(-n2c(=O)c3c(c4cc(C)ccc4n3C)n(CC(=O)Nc3ccc(F)cc3)c2=O)cc1	-3%	nt	2%	nt	nt	nt	nt	nt	nt	nt	nt
CC(=O)c1cccc(NC(=S)NC(=O)c2cncc(Br)c2)c1	?	13µM*	-2%	31	-6%	20*	-10%[10.4 µM]	15%	9%	10%	7%
COc1ccc(CCNc2nc(C)c(C(C)=O)s2)cc1OC	5%	-16%	-16%	-2	-5%	7	nt	nt	nt	nt	nt
Cc1ccc(/C=N/n2c(-c3ccccc3)n[nH]c2=S)cc1	9%	23%	?	nt	-14%	-2	nt	nt	nt	nt	nt
O=C(NCSc1ccncn1)c1ccccc1	28µM*	16µM*	1%	-3	0%	-5	8%[10.4 µM]	1%	7%	5%	10%
O=C(O)c1ncn(Cc2ccccc2)c1C(=O)O	9%	7.9µM*	0%	-2	-8%	-4	?	-4%	7%	3%	6%
Oc1ccc(-c2cn3c(n2)SCC3)cc1O	?	18µM*	?	21	?	11	0%[10.4 µM]	-13%	?	?	-16%
COc1ccccc1N1CCN(C(C)C(=O)N2CC(C)OC(C)C2)CC1 (stereo not drawn)	-2%	5.6µM*	-1%	-3	-14%	0	9%[10.4 µM]	4%	-5%	-8%	5%
N#C/C(=N\Nc1ccccc1)C(N)=S	-3%	20µM*	-7%	25	6%	8	?	7%	12%	24%	13%
Nc1nc2ccc(Cl)cc2cc1C(=O)NCc1ccc(Oc2ccccc2)cc1	nt	nt	4%	nt	nt	nt	nt	nt	nt	nt	nt
CCc1nc2ccc(C(=O)N(CC)CCN(C)C)cn2c1N(C)Cc1nccs1	nt	nt	1%	nt	nt	nt	nt	nt	nt	nt	nt
CCc1nnc(N/N=C/c2ccccc2Cl)n1N	14%	18µM*	-7%	37	-3%	-2	?	3%	-26%	-15%	-19%
COc1cc2c(cc1OC)CN(C(=O)c1ccco1)CC2	?	1%	-3%	-2	12%	7	nt	nt	nt	nt	nt
Cc1cc(NS(=O)(=O)c2ccc(NC(=O)c3ccco3)cc2)nc(C)n1	-25%	4%	-6%	-14	4%	-5	nt	nt	nt	nt	nt
NC(=S)NNc1ccnc2cc(Cl)ccc12	7%	16µM*	-3%	-10	8%	-1	?	-4%	-4%	-3%	15%
O=C(CCOc1ccccc1)Nc1ccnn1C1CCN(CCc2ccccc2)CC1	-2%	-3%	5%	-8	-9%	-7	nt	nt	nt	nt	nt
N/C(=N\NS(=O)(=O)c1ccccc1C(F)(F)F)c1ccccn1	-6%	18µM*	-5%	11	7%	13	6%[10.4 µM]	7%	13%	11%	7%
CCC1=C(OC(=O)N(CC)CC)N2C(=O)OC(=NCC(=O)OC)[C@]2(Cc2ccccc2)[C@H]2C1=CC[C@H]1C(=O)NC(=O)[C@H]12	6%	0%	-3%	14	0%	-6	nt	nt	nt	nt	nt
